PubChem BioAssay (Tox21)
Records with an inconclusive call do not appear. Values without a mark were called inactive. Activity calls are given as the source filed them. Calls follow the shape of the full dose curve.

What follows are molecules tested against Progesterone receptor (Homo sapiens) (UniProt P06401) (assay: qHTS assay to identify small molecule agonists of the progesterone receptor (PR) signaling pathway (AID 1346784; also: nearly all actives have a fitted effect of over 30% in size)). Details: PR-UAS-bla HEK293T, beta-lactamase FRET ratio, 16 h; series mostly up to 92.4 µM; activation: at the top concentration.
Text: U.S. Tox21 Program National Center for Advancing Translational Sciences [NCATS] NIH Chemical Genomics Center [NCGC] U.S. Environmental Protection Agency [EPA] National Institutes of Environmental Health Sciences [NIEHS] National Toxicology Program [NTP] U.S. Food and Drug Administration [FDA] […] Endocrine disrupting chemicals (EDCs) and their interactions with steroid hormone receptors like PR causes disruption of normal endocrine function. To identify the compounds that activate PR signaling, a PR-UAS-bla GripTite cell line i.e. PR-UAS-bla HEK 293T (Invitrogen, Carlsbad, CA, USA) containing a beta-lactamase reporter gene under the control of an Upstream Activator Sequence (UAS) was used to screen Tox21 10K compound library.
Tox21 Assay Protocol Summary: PR-UAS-bla HEK 293T cells were dispensed at 3,000 cells/5 uL of assay medium containing 2% charcoal stripped FBS per well into black wall/clear-bottom 1536-well plates using a Multidrop Combi (ThermoFisher Scientific, Waltham, MA) dispenser. After the assay plates were incubated at a 37C and 5% CO2 for 6hr, 23 nL of compounds dissolved in DMSO, positive controls or DMSO only was transferred to the assay plate by a Pintool station (Kalypsys, San Diego, CA). The plates were incubated at 37C and 5% CO2 for 16hr. Then 1 uL of LiveBLAzer B/G FRET substrate was added using a BioRAPTR FRD (Flying Reagent Dispenser, Aurora Discovery, San Diego, CA). After the plates were incubated at room temperature for 2 hours, fluorescence intensity was measured by an Envision plate reader (PerkinElmer, Shelton, CT).
% is scaled to controls: 0 for no effect and ±100 for the full control effect; potency is read from the fitted curve at half-maximal effect.

Sequence of Progesterone receptor (Homo sapiens) (P06401 whole entry, looked up): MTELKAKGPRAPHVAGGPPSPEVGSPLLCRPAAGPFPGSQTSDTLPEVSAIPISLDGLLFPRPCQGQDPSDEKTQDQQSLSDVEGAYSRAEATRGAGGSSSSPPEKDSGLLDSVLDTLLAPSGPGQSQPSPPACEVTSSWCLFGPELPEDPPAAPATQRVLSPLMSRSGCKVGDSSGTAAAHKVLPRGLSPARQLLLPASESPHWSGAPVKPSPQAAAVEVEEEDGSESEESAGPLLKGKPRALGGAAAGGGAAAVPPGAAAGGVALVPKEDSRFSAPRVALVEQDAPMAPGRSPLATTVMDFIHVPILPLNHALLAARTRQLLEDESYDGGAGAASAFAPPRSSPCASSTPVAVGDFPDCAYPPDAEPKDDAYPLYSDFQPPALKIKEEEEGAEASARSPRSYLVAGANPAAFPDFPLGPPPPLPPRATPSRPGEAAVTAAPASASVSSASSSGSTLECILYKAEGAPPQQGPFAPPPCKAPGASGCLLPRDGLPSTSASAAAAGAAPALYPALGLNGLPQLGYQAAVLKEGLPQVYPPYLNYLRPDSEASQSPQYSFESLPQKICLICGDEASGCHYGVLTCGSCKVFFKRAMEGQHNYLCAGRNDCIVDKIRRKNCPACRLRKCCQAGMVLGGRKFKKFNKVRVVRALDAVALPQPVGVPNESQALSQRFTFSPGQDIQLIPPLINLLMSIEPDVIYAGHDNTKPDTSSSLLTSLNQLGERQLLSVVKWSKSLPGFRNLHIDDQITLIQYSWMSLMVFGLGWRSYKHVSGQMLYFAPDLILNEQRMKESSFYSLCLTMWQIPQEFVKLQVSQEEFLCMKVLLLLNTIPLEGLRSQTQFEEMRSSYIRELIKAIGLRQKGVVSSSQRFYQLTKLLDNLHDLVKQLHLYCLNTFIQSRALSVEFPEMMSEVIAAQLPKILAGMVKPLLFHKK

Row | Structure (SMILES) | activation | Potency
1 | O=C1[C@@H]2[C@H]3CC[C@H](C3)[C@@H]2C(=O)N1CCCCN1CCN(c2ncccn2)CC1 | 0.134% [at 42.5 µM] | 
2 | O=C(NS(=O)(=O)/C=C/c1ccccc1)c1ccc(F)cc1Cl | -3.93% | 
3 | CC(C)N(C)C | 1.07% | 
4 | c1ccc(CNc2ncnc3c2ncn3C2CCCCO2)cc1 (stereo not given) | -1.01% | 
5 | Cc1c[nH]c2ccccc12 | 0.399% [at 42.5 µM] | 
6 | O=C(c1ccccc1)c1ccc(O)cc1 | 0.0809% | 
7 | CC(=O)NNC(C)=O | -2.17% | 
8 | O=c1[nH][nH]c(=O)c2cc([N+](=O)[O-])ccc12 | -0.0866% | 
9 | CC12CC3CC(C)(C1)CC(N)(C3)C2 | 0.957% [at 42.5 µM] | 
10 | CCC(CO)(CO)CO | -0.0079% | 
11 | CC(CCc1ccc(O)cc1)NCCc1ccc(O)c(O)c1 (stereo not given) | -0.328% [at 42.5 µM] | 
12 | O=C(c1ccccc1)C1CCC1 | -0.12% | 
13 | CCCCOC(=O)CCCCC(=O)OCCCC | -0.118% | 
14 | CC1=C2[C@@H]([C@H](C)CC[C@H]2/C=C(\C)C(=O)O)[C@H](O)C1 | -0.441% | 
15 | CC(=O)OCC1=C(C(=O)O)N2C(=O)[C@@H](NC(=O)CSc3ccncc3)[C@H]2SC1 | 0.155% [at 42.5 µM] | 
16 | Nc1c(Cl)cc(Cl)cc1[N+](=O)[O-] | 1.8% | 
17 | [Cl][Nd]([Cl])[Cl] | 3.63% | 
18 | O=S(=O)(Cl)c1c(Cl)cccc1Cl | -0.0201% | 
19 | CC[C@H]1OC(=O)[C@H](C)[C@@H](O[C@H]2C[C@@](C)(OC)[C@@H](O)[C@H](C)O2)[C@H](C)[C@@H](O[C@@H]2O[C@H](C)C[C@H](N(C)C)[C@H]2O)[C@](C)(O)C[C@@H](C)C(=O)[C@H](C)[C@@H](O)[C@]1(C)O | -1.04% [at 42.5 µM] | 
20 | CCN(CC)CCNC(=O)c1cc(Cl)c(N)cc1OC | -0.62% [at 42.5 µM] | 

Row | Structure (SMILES) | activation | Potency
21 | COC(OC)OC | 0.0788% | 
22 | CCCCCCCCCCCCCCCCCC(=O)OCC(CC)CCCC (stereo not given) | -0.339% | 
23 | CCCCCCC(CO)CCCC (stereo not given) | 1.31% | 
24 | O=C(O)CNC(=O)c1ccccc1I | -1.12% [at 42.5 µM] | 
25 | COc1ccc(/C=C/C(=O)c2ccc(OC)cc2OC)cc1 | -4.61% [at 42.5 µM] | 
26 | Oc1cccc2[nH]ccc12 | 1.58% [at 42.5 µM] | 
27 | CCN(CC)C(=O)N1CCN(C)CC1 | -1.77% [at 42.5 µM] | 
28 | O=C(O)/C=C/c1ccc(O)c(O)c1 | -0.0079% | 
29 | CC(=O)OC(C)C[N+](C)(C)C (stereo not given) | 2.01% [at 42.5 µM] | 
30 | CCN(CC)CCOC(=O)C(c1ccccc1)c1ccccc1 | -1.46% [at 42.5 µM] | 
31 | O=P(O)(O)Oc1ccccc1 | -0.993% | 
32 | CCCCCCCCCCCCCOS(=O)(=O)O | 4.76% | 
33 | O=C1CC[C@@H](C(=O)O)N1 | -0.516% [at 42.5 µM] | 
34 | CCCCCCCCCCCCCCCC(=O)OCC | 0.136% | 
35 | COC(C)(C)OC | -0.787% | 
36 | C=C(C)c1ccccc1 |  | 15.4 µM (active)
37 | O=C(O)CCCc1c[nH]c2ccccc12 | -0.551% | 
38 | COc1ccc(N)c([N+](=O)[O-])c1 | -2.84% | 
39 | Cc1ccc(Cl)cc1N | -0.0079% | 
40 | CC(C)C1CCC(C(=O)N[C@H](Cc2ccccc2)C(=O)O)CC1 (stereo not given in full) | -2.22% [at 42.5 µM] | 
